Source: PubChem
Rows were chosen to be rich in hits. Some 3.5% of all compounds tested hit in one or more screens of this group.
MITF primary – inhibitors of human MITF | O75030 | AlphaScreen MITF homodimerization, bead proximity signal | inhibition, % at 2.6 µM | AID 1259374 | hit rate 0.91% among 650,000; in the data active = inhibition above about 50%;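 also: 0% = vehicle wells with protein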
Target sequence (O75030 whole entry, looked up): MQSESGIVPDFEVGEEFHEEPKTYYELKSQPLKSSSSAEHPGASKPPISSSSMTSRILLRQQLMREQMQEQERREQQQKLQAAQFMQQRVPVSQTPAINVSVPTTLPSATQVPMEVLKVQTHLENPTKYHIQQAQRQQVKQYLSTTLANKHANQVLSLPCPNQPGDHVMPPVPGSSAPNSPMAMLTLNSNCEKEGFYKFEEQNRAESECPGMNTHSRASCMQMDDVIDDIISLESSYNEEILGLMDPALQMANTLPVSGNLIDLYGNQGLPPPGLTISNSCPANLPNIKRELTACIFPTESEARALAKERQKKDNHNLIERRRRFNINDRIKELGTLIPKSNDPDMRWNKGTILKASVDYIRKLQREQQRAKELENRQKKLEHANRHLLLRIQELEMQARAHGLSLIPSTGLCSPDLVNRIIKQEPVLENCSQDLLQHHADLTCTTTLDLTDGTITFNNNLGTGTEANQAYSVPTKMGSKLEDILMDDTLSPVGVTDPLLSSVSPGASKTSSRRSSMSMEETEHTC
FBW7 activator – activators of human E3 ligase FBW7; Q969H0; AlphaScreen FBW7–phospho-cyclin E peptide binding, activator screen; normalized activity (activation), % at 26.1 µM; hit rate 0.13% among 650,000; AID 1259310; in the data active = normalized activity above about 1.9%;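 also: purified mutant Fbw7 with reduced substrate affinity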
TEAD-YAP block – TEAD-YAP interaction inhibition; HEK-TIYL cells, TEAD-Gal4/YAP UAS-luciferase luminescence; inhibition, % at 9.12 µM; hit rate 1.4% among 640,000; AID 1259422; in the data active = inhibition above about 32%;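 also: 0% = median of test compound wells and 100% = reference inhibitor wells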
GPR151 ag – activators of human GPR151; hit rate 1% among 650,000; AID 1508602; Q8TDV0; PathHunter beta-arrestin GPR151 cells, luminescence; activation, % at 11.2 µM; in the data active = activation above about 4.9%;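 also: 0% = median of compound wells and 100% = cells with positive control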
The depositor's hits bear a star.

SMILES | MITF primary | FBW7 activator | TEAD-YAP block | GPR151 ag
Cc1ccc(-c2cnc3c(Nc4ccc(O)cc4)nccn23)cc1 | 14.2 | 0.1 | 8.7 | -0.2
C/C(O)=C/c1nc2cccnc2nc1/C=C(/C)O | 73.4* | -0.1 | 6.5 | -0.7
CSc1cccc(NC(=O)C2C3C=CC4(O3)C2C(=O)N(Cc2ccc(C)cc2)C4C(=O)NC2CCCCC2)c1 (configuration not stated) | -4.6 | 0.0 | -8.8 | 3.7
CCCCOc1ccccc1/C=C1/SC(N2CCOCC2)=NC1=O | -3.6 | -0.3 | 41.3* | -0.9
O=C(NCc1cccc(C(F)(F)F)c1)c1ccnc(Nc2ncccn2)c1 | 4.2 | -0.1 | 2.3 | 4.1
CCC(=O)OCCCNC(=O)c1cc2ccccc2oc1=O | 7.1 | -0.2 | 2.8 | -0.2
COC(=O)c1c(C)oc2ccc(NS(=O)(=O)c3ccc(C)cc3C)cc12 | -1.9 | -0.1 | 46.2* | 4.1
CC1=C(C(=O)OCc2ccccc2)C(c2cn(-c3ccccc3)nc2-c2ccc(C)cc2)C(C(=O)OCc2ccccc2)=C(C)N1 | 12.1 | 0.0 | -8.9 | 1.2
O=[N+]([O-])c1ccc(Cc2nnc(-c3ccc(Cl)cc3Cl)o2)cc1 | 11.2 | 0.4 | 51.7* | -0.2
Clc1ccc(-n2cc(-c3ccccc3)c3c(NN4CCOCC4)ncnc32)cc1 | 0.1 | -0.1 | -2.9 | 1.8
c1ccc2c(c1)CC/C2=N/Nc1ccc2ccccc2n1 | 12.4 | 0.1 | 74.4* | -1.1
CCC1SC2=NC(C)=C(C(=O)OC)C(c3ccc(SC)cc3)N2C1=O (configuration not stated) | 5.0 | 0.0 | -4.2 | 0.2
c1ccc(OCCOCCN2CCNCC2)cc1 | 35.8 | 0.0 | 3.3 | 0.6
COc1ccc(/C=C(/NC(=O)c2ccccc2)C(=O)NC(CCSC)C(=O)O)cc1 (configuration not stated) | -2.1 | -0.1 | 12.4 | 0.5
COc1ccc(-c2cc3nc(C)c(CCC(=O)O)c(C)n3n2)c(OC)c1 | -7.8 | 0.0 | 38.6* | 2.3
NC(=O)N/N=C/c1c2ccccc2cc2ccccc12 | 16.6 | 2.0* | 3.4 | 1.2
COc1cc(Nc2ccnc(-c3ccc(C(N)=O)cc3)n2)cc(OC)c1OC | 13.8 | 0.0 | 50.9* | -2.0
CCN(CC)C(=O)C1CCCN(c2nc(N)c3ncn(-c4ccsc4)c3n2)C1 (configuration not stated) | 1.6 | 0.0 | 50.9* | 0.3
COc1cc2nc(CN3c4ccccc4CC3C)[nH]c(=O)c2cc1OC (configuration not stated) | 0.6 | -0.1 | 48.2* | 1.3
CC1=CC(=O)OC1Cc1ccncc1 (configuration not stated) | -8.4 | 0.0 | 40.6* | 0.3
CC1Oc2ccc([N+](=O)[O-])cc2N(Cc2ccccc2F)C1=O (configuration not stated) | 9.2 | -0.1 | 2.4 | -0.2
CCC[C@@H]1NC(=O)[C@@H]2C[C@H](NC(=O)c3cccs3)CN2C1=O | 13.2 | -0.2 | 11.5 | -0.7
CCCNc1cc(Nc2ncccn2)nc(N)n1 | -3.8 | 0.1 | -11.3 | 0.0
Cc1cc(C)nc(Nc2ccc(Nc3ccccc3)cc2)n1 | 7.4 | -0.3 | 32.5* | -2.5
COc1ccc(CCNC(=O)c2ccc3nc(NCc4ccc5c(c4)OCO5)sc3c2)cc1 | -14.5 | 0.1 | -8.6 | -1.2
SMILES | MITF primary | FBW7 activator | TEAD-YAP block | GPR151 ag
COc1ccc(S(=O)(=O)Nc2cc(-n3c(C)nc4ccccc4c3=O)ccc2Cl)cc1F | -4.9 | -0.2 | -9.8 | -1.3
c1ccc(-n2cnc3c(Nc4ccc(N5CCOCC5)cc4)nc(Nc4ccc(-n5ccnc5)cc4)nc32)cc1 | 17.8 | 0.1 | 40.6* | 1.3
O=C(NC1CCCCC1)c1cc2ccccc2c(=O)o1 | 14.1 | 1.4 | -42.1 | 0.4
Oc1c(Br)cc(Br)c2cccnc12 | 21.2 | -0.1 | 8.0 | 0.3
Cc1ccnc(NC(=O)c2ccc(N3CCCCS3(=O)=O)cc2)c1 | 0.8 | -0.3 | 88.1* | -8.5
COc1ccc(C(=O)/C=C/Nc2ccc(S(=O)(=O)N=C(N)N)cc2)cc1 | 15.8 | 0.1 | -22.4 | -0.5
COc1cc(C2CC(=O)Nc3c2ccc2ccccc32)c(Br)c(OC)c1OC (configuration not stated) | -17.5 | 0.0 | 59.0* | 0.3
Cc1nc2nc(C(=O)O)[nH]n2c(=O)c1C | -0.5 | -0.3 | 6.6 | 0.8
Cc1cc(NCc2cccc(C(F)(F)F)c2)nc(Nc2ccc(-n3ccnc3)cc2)n1 | 0.1 | -0.1 | 50.2* | 1.3
COc1cccc(/C=C2/SC(N3CCCC3)=NC2=O)c1OC | -10.5 | -0.1 | 33.4* | 1.3
CCOc1ccc2c(c1)C(C)=CC(C)(C)N2S(=O)(=O)c1ccc(Cl)cc1 | 5.2 | -0.1 | 60.3* | -0.1
CC(C)(C)C(=O)Nc1ccc(NC(=O)c2cccs2)nc1 | 3.8 | -0.2 | 94.0* | -4.0
O=c1[nH]cnc2c1ncn2[C@@H]1O[C@H](CO)[C@@H](O)[C@H]1O | -4.3 | -0.2 | -3.8 | -1.3
COc1ccc2cc(-c3nc(-c4ccccc4)no3)c(=O)oc2c1 | 4.2 | -0.1 | 58.6* | 0.2
NS(=O)(=O)c1ccc(CCNC(=O)Cc2ccc([N+](=O)[O-])cc2)cc1 | -5.8 | -0.1 | 3.6 | -1.1
Cc1ccc(-c2noc(CCCCCN)n2)cc1 | 1.4 | 0.1 | 72.0* | 0.6
Clc1ccc(OCCN2CCNCC2)cc1 | 14.5 | 0.4 | 9.6 | -0.4
CC(NC(=O)CSc1nnc(Nc2ccccc2F)s1)C1CC2CCC1C2 (configuration not stated) | -6.4 | 0.1 | 4.2 | -2.3
CCOC(=O)c1c(C)oc2ccc(NS(=O)(=O)c3ccc(C)cc3)cc12 | 0.3 | -0.1 | 34.0* | 0.4
COc1ccc(-c2nc(NCCN3CCOCC3)c3ncn(-c4ccccc4)c3n2)cc1 | 16.4 | 0.4 | 46.6* | -0.8
Cc1cc(C)c(NC(=O)C(=O)NCC2CCCO2)c(C)c1 (configuration not stated) | -4.7 | -0.1 | -13.9 | -0.1
CC(C)OCCCNC(=O)C(NC(=O)c1ccc(Cl)c([N+](=O)[O-])c1)C(C)C (configuration not stated) | 7.0 | 0.0 | 8.6 | 1.1
COc1cc(CNc2ccc3ncc(-c4cccc(O)c4)n3n2)cc(OC)c1OC | 25.0 | 0.9 | -21.3 | 1.2
COc1ccc(-c2cnc3ccc(NCCCO)nn23)cc1OC | -10.7 | 0.7 | 36.2* | -0.1
CN(C)CCNC(=O)c1ccc2c(c1)CC(c1nc3ccc(-c4ccnc(N)n4)cc3[nH]1)CO2 (configuration not stated) | 38.2 | 0.3 | -1.8 | -0.7
SMILES | MITF primary | FBW7 activator | TEAD-YAP block | GPR151 ag
CCN(CC)CCn1nc2c3c(cccc3c1=O)-c1ccccc1-2 | 9.0 | 0.2 | 81.5* | 1.7
Cc1nc2nc(CN)nn2c(C)c1CCC(=O)Nc1ccccc1 | 5.5 | -0.1 | -1.0 | -1.1
CCN1/C(=C/c2ccc3cc(C)ccc3[n+]2C)Sc2ccc3ccsc3c21 | 23.3 | -0.5 | 76.5* | 3.3
Cc1ccc(-n2nc3c(c2NC(=O)COc2ccc(Cl)cc2)CSC3)cc1 | -8.6 | -0.1 | -6.9 | 0.4
CCCc1cc(=O)[nH]c(SCc2ccccn2)n1 | 1.1 | 0.0 | -6.7 | 0.5
CCc1c(C)sc(NC(=O)c2ccc([N+](=O)[O-])cc2Cl)c1C#N | 4.7 | 0.0 | 2.8 | 0.7
CC(C)[C@@H](CO)Nc1nc(-c2cccc(F)c2)cnc1N | 4.8 | 0.0 | 4.1 | 1.5
C=CCNC(=S)NNC(=O)c1ccccc1OCCC | -13.1 | 0.3 | 1.9 | -1.0
COc1cccc(NS(=O)(=O)c2ccc3c4c2CC(=O)N4CC(C)S3)c1 (configuration not stated) | 16.1 | 0.3 | 39.9* | -1.5
COc1ccccc1OCCCC(=O)Nc1nnc(C)s1 | 4.3 | 0.0 | -3.1 | -0.5
COc1ccc(CCNC(=O)c2ccc3nc(NCCCN4CCCC4=O)sc3c2)cc1 | 12.3 | 0.2 | 8.1 | -3.1
